Reference: PubChem BioAssay AID1745848 (National Center for Advancing Translational Sciences (NCATS), 2022)
The whole screen tested about 2,100 compounds, of which about 940 (45%) were called active. About 48% were inconclusive and are not listed. The call rests on the fitted dose curve; in most records, active means well fitted inhibition curve with a large enough effect; inconclusive means small, poorly fitted or top-dose-only effect; inactive means no such curve, though single readings can be large or run the other way. The set was probably picked from earlier hits. Some of the results follow.

Experiment: Confirmatory qHTS for Inhibitors of ATXN expression; further: nearly all actives have a fitted effect of over 65% in size;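 on activity change, negative = inhibition: 0% = DMSO vehicle wells and -100% = medium-only wells without cells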
Details: ATXN2-luciferase reporter cells, luminescence, 24 h; series mostly up to 11.5 µM; activity change, negative = inhibition: at the top concentration
Outline: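 Cells carrying ATXN2-luciferase reporter exposed 24 h at 37 C to compound. Viability then read by CellTiter-Fluor (25 uM GF-AFC, 30 min), followed by SteadyGlo luminescence; medium-only wells set 100% inhibition.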
Potency means the concentration at half of the fitted maximal effect.

| Compound | Potency | activity change, negative = inhibition |
| --- | --- | --- |
| CCCCOC(=O)/C=C\C(=O)NC(N)=O | 17.8 µM (active) | – |
| CC(=O)NC(c1ccco1)c1cc(Cl)c2cccnc2c1O (stereo not drawn) | 3.16 µM (active) | – |
| Cc1cc(C(=O)CN2C(=O)c3ccccc3S2(=O)=O)c(C)n1C(C)C | 1.58 µM (active) | – |
| O=C(N/N=C/c1cc(Br)cc([N+](=O)[O-])c1O)c1ccc(NC(=O)c2ccc(F)cc2)cc1 | 3.16 µM (active) | – |
| Cc1cc(O)c(C(C)C)cc1N=Cc1ccccc1[N+](=O)[O-] | – | -14.8% [at 57.5 µM] (inactive) |
| Cc1ccc(CN2CCC(c3cc(-c4ccc(Cl)cc4)n[nH]3)CC2)cc1 | 28.2 µM (active) | – |
| C(=NN1CCCCCC1)c1ccc2ccccc2n1 | – | -96.8% [at 57.5 µM] (inactive) |
| O=C(N/N=C/c1cc(Br)ccc1O)c1ccncc1 | 0.794 µM (active) | – |
| CCCC(=O)NC(c1ccc(C(C)C)cc1)c1ccc2cccnc2c1O (stereo not drawn) | 0.178 µM (active) | – |
| N#C/C(=C\C=C\c1ccccc1[N+](=O)[O-])C(=O)NC1CCCCC1 | 17.8 µM (active) | – |
| Cn1cc(C(=O)c2ccc(Cl)cc2Cl)cc1C(=O)N/N=C(\N)COc1ccc(Cl)cc1 | 11.2 µM (active) | – |
| COCCNc1nc(-c2cc(C)n(CCc3ccc(OC)cc3)c2C)cs1 | – | -16.2% [at 57.5 µM] (inactive) |
| COc1ccc(CC(=O)Nc2nc(-c3ccc(OC)c(OC)c3)cs2)cc1OC | 3.16 µM (active) | – |
| Cc1cnc(NC(=O)C2CC(=O)N(c3cccc(Cl)c3)C2)s1 (stereo not drawn) | 0.112 µM (active) | – |
| N#C/C(=C\C=C\c1ccccc1[N+](=O)[O-])C(=O)NCc1ccccc1 | 2.82 µM (active) | – |
| c1ccc(-c2cccc(-c3ccccn3)n2)nc1 | 0.112 µM (active) | – |
| Cc1cc(C)n(-c2nc(Nc3ccccc3C(F)(F)F)nc(-n3nc(C)cc3C)n2)n1 | 3.16 µM (active) | – |
| O=C(NC(Nc1ncc(S(=O)(=O)c2ccc([N+](=O)[O-])cc2)s1)(C(F)(F)F)C(F)(F)F)c1ccc(Cl)cc1 | 3.55 µM (active) | – |
| Cc1cc(C)cc(C(=O)NC(=S)Nc2ccc(-c3cc4ccccc4oc3=O)cc2)c1 | 4.47 µM (active) | – |
| CCCCC(=O)OCC(=O)C1(O)Cc2c(O)c3c(c(O)c2C(OC2CC(NC(=O)C(F)(F)F)C(O)C(C)O2)C1)C(=O)c1c(OC)cccc1C3=O (stereo not drawn) | 2.51 µM (active) | – |

| Compound | Potency | activity change, negative = inhibition |
| --- | --- | --- |
| COc1ccc(/C=N/Nc2cc(N3CCCC3)nc(N3CCCC3)n2)cc1 | 3.16 µM (active) | – |
| O=C(N/N=C/c1ccc([N+](=O)[O-])o1)c1ccc2c(c1)OCO2 | 14.1 µM (active) | – |
| COc1ccc(C(=O)NCC(=O)N/N=C/c2ccc([N+](=O)[O-])s2)cc1OC | 10 µM (active) | – |
| Cc1cc2sc3ccc(C#CC4(O)CCCCC4)cc3c(=O)c2cc1C | – | -96.9% [at 57.5 µM] (inactive) |
| O=C(NCc1cc(C(F)(F)F)ccc1Cl)c1cccc2c1C(=O)c1ccc(N3CCOCC3)cc1S2(=O)=O | 3.98 µM (active) | – |
| Cn1c(=O)c2c(nc(SCCN3CCOCC3)n2Cc2cccc3ccccc23)n(C)c1=O | – | -12.7% (inactive) |
| CCc1c2c(nc3ccc(OC(=O)N4CCC(N5CCCCC5)CC4)cc13)-c1cc3c(c(=O)n1C2)COC(=O)[C@]3(O)CC | 0.316 µM (active) | – |
| CN(C)CCNC(=O)c1ccc(Cl)c2cc3ccccc3nc12 | 6.31 µM (active) | – |
| Cc1cc(Br)c(OCc2ccc(C(=O)N/N=C3\CC4CC=CC34)cc2)c(Br)c1 (stereo not drawn) | 28.2 µM (active) | – |
| COc1ccc(/C=C2\SC(=S)N(CCCC(=O)Nc3ccccn3)C2=O)cc1OC | 14.1 µM (active) | – |
| O=C(CSC1=NNC(c2ccccn2)S1)Nc1ccc(C(F)(F)F)cc1 (stereo not drawn) | 28.2 µM (active) | – |
| C=CS(=O)(=O)c1c2cc(OC)ccc2nc2ccc(OC)cc12 | 28.2 µM (active) | – |
| O=[N+]([O-])c1ccccc1S(=O)(=O)Nc1cccc2cccnc12 | 10 µM (active) | – |
| CC1Cc2cc(-c3csc(NC(=O)Cc4cccs4)n3)ccc2N1S(C)(=O)=O (stereo not drawn) | 3.98 µM (active) | – |
| COc1ccc(Cn2cc3c(-c4ccc(F)cc4)nnc-3c3cc(OC)c(OC)cc32)cc1 | 1.78 µM (active) | – |
| O=C(CCCOc1ccc(Cl)cc1Cl)N/N=C/c1ccccc1O | 2.82 µM (active) | – |
| C/C(=N\Nc1cc(N2CCOCC2)nc(C)n1)c1cccc([N+](=O)[O-])c1 | – | -16.7% (inactive) |
| COc1ccccc1-c1cc2nc(-c3ccccc3)cc(N3CCN(C(=O)c4ccoc4)CC3)n2n1 | 12.6 µM (active) | – |
| CCCN(CCC)S(=O)(=O)c1ccc(C(=O)Nc2nnc(-c3cc(OC)cc(OC)c3)o2)cc1 | 1.58 µM (active) | – |
| Cc1ccc(C(=O)NCCN2C3=NC[C@@H](Cc4ccccc4)N3C[C@H]2Cc2ccc(O)cc2)cc1Br | 2.82 µM (active) | – |

| Compound | Potency | activity change, negative = inhibition |
| --- | --- | --- |
| CCOc1ccc(/C=N/NC(=O)C(O)c2ccccc2)c(O)c1 (stereo not drawn) | 3.16 µM (active) | – |
| COC(=O)c1cc(=O)n(CCc2ccc(OC)c(OC)c2)c(=Nc2ccc(F)c(Cl)c2)s1 | 3.16 µM (active) | – |
| Cc1ccn2c(Nc3ccccc3C)c(-c3ccccn3)nc2c1 | 3.55 µM (active) | – |
| Cc1ccccc1N=Nc1ccc(O)c2ncccc12 | 1.41 µM (active) | – |
| CC1(C)Cc2ccccc2C(NNC(=O)c2ccccn2)=N1 | 15.8 µM (active) | – |
| CC1CC2(C)Oc3ccccc3CC2C(C)C1CNCCCN(C)C (stereo not drawn) | 14.1 µM (active) | – |
| CC(C)[C@@H]1CC[C@@H](C)C[C@H]1OC(=O)C[n+]1cc(-c2ccc(Cl)cc2)n2c1CCCCC2 | 15.8 µM (active) | – |
| O=C(c1ccoc1)N1CCN(c2cc(-c3ccco3)nc3cc(-c4ccccc4)nn23)CC1 | 25.1 µM (active) | – |
| O=C(N/N=C/c1cc(Br)cc(Br)c1O)c1ccncc1 | 2.82 µM (active) | – |
| O=C(CSc1ccc2ccccc2n1)N/N=C/c1ccccc1O | 14.1 µM (active) | – |
| C=CCn1c(COc2ccccc2)nnc1SC(C)C(=O)N/N=C/c1cc(Cl)ccc1O (stereo not drawn) | 3.98 µM (active) | – |
| CCn1c2ccccc2c2cc(C3C(C#N)=C(N)Oc4n[nH]c(COC)c43)ccc21 (stereo not drawn) | 2.82 µM (active) | – |
| O=C(Nc1cccc2cccnc12)c1csc(COCCO)n1 | – | -22.5% [at 57.5 µM] (inactive) |
| Cn1c2c(c(=O)[nH]c1=O)C(c1cccc(O)c1)C1=C(N2)c2ccccc2C1=O (stereo not drawn) | 3.98 µM (active) | – |
| CCOC(=O)c1c(CSc2nc(C)cc(C)c2C#N)n(C)c2cc(Br)c(OC(C)=O)cc12 | – | -10.6% [at 57.5 µM] (inactive) |
| O=C(N/N=C\c1c(O)ccc2ccccc12)c1ccc(Cn2cccn2)o1 | 0.708 µM (active) | – |
| Cc1cc(NC(c2cccnc2)c2ccc3cccnc3c2O)no1 (stereo not drawn) | 2.82 µM (active) | – |
| Cc1ccc(/C=C2\SC(=S)N(CCCC(=O)Nc3cccnc3)C2=O)cc1 | 2.24 µM (active) | – |
